Test systems include SK-MEL-2 melanoma; EKVX NSCLC; SN12C renal; UO-31 renal; TK-10 renal; CAKI-1 renal; A498 renal; CCRF-CEM leukemia; MOLT-4 leukemia; ACHN renal.
What all share (assay): NCI-60 one-dose screen, 48 h (100 = growth as untreated, 0 = no growth, -100 = all killed)
What all share (conditions): 10 µM unless noted

The structures appear in SMILES notation. The panel holds about 83,000 compounds, 20% with a hit somewhere; the sample as a whole holds those more often.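 Interpretation: 100, growth as untreated; towards 0, rising growth inhibition; 0, no net growth; 0 to -100, cell death. Compounds scoring below 10 were considered active.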 A number with no mark means an inactive call. Active and inactive are the calls of the source.

Turning to `COc1ccc2c3ccnc(C(F)(F)F)c3n(CCCCN)c2c1`, the growth in the assay with SK-MEL-2 melanoma is 55.3%; in the assay on EKVX NSCLC, 45.7%; with SN12C renal it was 51.6%; in the assay on UO-31 renal, 13.4%; in the assay on TK-10 renal, 61.3%; with CAKI-1 renal, 29.6%. Also, the growth in the assay on A498 renal is 17%; in the assay on CCRF-CEM leukemia it was 72.7%.

With `CCCCCCCCCN(CCCCCCCCC)C(C)C(=O)c1ccc2cc(Br)c3ccccc3c2c1` (configuration not stated), the growth in the assay with SK-MEL-2 melanoma is 125%; with EKVX NSCLC, 72.6%; in the assay on SN12C renal, 79.8%; in the assay with UO-31 renal it was 47.2%; with TK-10 renal, 93.7%; with CAKI-1 renal, 71.5%. The growth is 96.8% in the assay with A498 renal, 60.6% in the assay with CCRF-CEM leukemia and 86% in the assay on MOLT-4 leukemia.

For `COC(=O)C(=Cc1ccccc1[N+](=O)[O-])C(=O)OC`, the growth in the assay on SK-MEL-2 melanoma was 73.5%; in the assay with EKVX NSCLC, 51.4%; in the assay on SN12C renal it was 51.1%; in the assay with UO-31 renal, 31.2%; with TK-10 renal it was 14.7%; with CAKI-1 renal, 31.2%. The growth in the assay with A498 renal is 69.1%; in the assay with CCRF-CEM leukemia, -1.09% (active); in the assay on MOLT-4 leukemia, 4.68% (active).

On to `COc1cc(C)cc2oc3oc(=N)c(C(=O)c4ccccc4)cc3c(=O)c12`, for which the growth in the assay with SK-MEL-2 melanoma is 114%; with EKVX NSCLC, 106%; with SN12C renal it was 101%; in the assay with UO-31 renal, 79.3%; in the assay with TK-10 renal it was 105%; in the assay on CAKI-1 renal, 91.6%. Further, the figures for the growth in the assay with A498 renal and with MOLT-4 leukemia were 90.3% and 98.1%, respectively.

Take `C#CCOc1ccc(C2=NN(CC3CC3)C3N=C(Cl)c4ncn(CC5CC5)c4N23)cc1OCC#C` (configuration not stated): the growth in the assay on SK-MEL-2 melanoma is 82.7%; in the assay with EKVX NSCLC it was 80.1%; in the assay with SN12C renal, 82.2%; in the assay with UO-31 renal, 46.9%; with TK-10 renal, 76%; in the assay with CAKI-1 renal it was 43.7%. In addition, the growth in the assay on A498 renal is 50.9%; with CCRF-CEM leukemia, 64.3%; in the assay with MOLT-4 leukemia, 61%.

Regarding `C=C(C)[C@@H]1CC[C@]2(C(N)=O)CC[C@]3(C)[C@H](CC[C@@H]4[C@@]5(C)CC[C@H](O)C(C)(C)[C@@H]5CC[C@]43C)[C@@H]12`, the growth was -31.2% [100 µM] (active) in the assay on SK-MEL-2 melanoma; -10.3% [100 µM] (active) with EKVX NSCLC; -45.8% [100 µM] (active) in the assay on SN12C renal; -100% [100 µM] (active) in the assay on UO-31 renal; -69.8% [100 µM] (active) in the assay on TK-10 renal; -64.3% [100 µM] (active) in the assay on CAKI-1 renal. The results for the growth in the assay with A498 renal, in the assay on CCRF-CEM leukemia and with MOLT-4 leukemia were -28.3% [100 µM] (active), 3.11% [100 µM] (active) and 1.86% [100 µM] (active), respectively.

On to `COc1ccc(-c2c(C)nn3c(NCCN4CCOCC4)cc(C)nc23)cc1OC`, for which the growth in the assay on SK-MEL-2 melanoma was 104%; in the assay on EKVX NSCLC it was 83.9%; in the assay with SN12C renal it was 100%; in the assay with UO-31 renal, 104%; with TK-10 renal it was 102%; in the assay with CAKI-1 renal, 75.2%. The growth in the assay on A498 renal was 78%; in the assay on CCRF-CEM leukemia, 97.6%; in the assay on MOLT-4 leukemia, 90.2%.

For the compound `C=C(C)[C@@H]1CC[C@]2(C(=O)NCCCCCCN(CCCN)CCCN)CC[C@]3(C)[C@H](CC[C@@H]4[C@@]5(C)CC[C@H](OCCCN)C(C)(C)[C@@H]5CC[C@]43C)[C@@H]12`, the growth is 122% [100 µM] in the assay with SK-MEL-2 melanoma; 141% [100 µM] in the assay on EKVX NSCLC; 81.9% [100 µM] in the assay on SN12C renal; 53.4% [100 µM] with UO-31 renal; 119% [100 µM] in the assay on TK-10 renal; 130% [100 µM] in the assay on A498 renal. Further, the growth with CCRF-CEM leukemia is 11.8% [100 µM].

In the case of `C[n+]1cccc(NC(=O)c2ccc3ccc4ccc(C(=O)Nc5ccc[n+](C)c5)nc4c3n2)c1`, the growth is 56.9% in the assay on SK-MEL-2 melanoma; 68.1% in the assay on EKVX NSCLC; -14.8% (active) with SN12C renal; 65.4% with UO-31 renal; 94.2% in the assay with TK-10 renal; 52.3% with CAKI-1 renal. Besides, the growth with A498 renal is 95.3%; in the assay on CCRF-CEM leukemia it was 71.1%; in the assay on MOLT-4 leukemia, 71.5%.

Regarding `Cc1cc(C)c(-c2cc(O)c(-c3c(C)cc(C)cc3C)cc2O)c(C)c1`, the growth with SK-MEL-2 melanoma is 66%; in the assay on EKVX NSCLC it was 53.9%; in the assay on SN12C renal it was 65.5%; in the assay with TK-10 renal, 56.3%; in the assay with ACHN renal, 38.3%; in the assay with CAKI-1 renal, 40.4%. Also, the results for the growth in the assay with A498 renal, in the assay with CCRF-CEM leukemia and with MOLT-4 leukemia were 5.72% (active), 18.5% and 47.9%, respectively.

Regarding `CSc1nc(=S)c2nc(SC)n(-c3ccccc3)c2[nH]1`, the growth in the assay with SK-MEL-2 melanoma is 83.1%; in the assay with EKVX NSCLC it was 105%; in the assay with SN12C renal, 96.7%; in the assay with TK-10 renal, 96.9%; with ACHN renal it was 102%; in the assay on A498 renal, 86.6%. Further, the growth in the assay on CCRF-CEM leukemia was 82.5%.

For `Cc1cc[n+](CCCCCCCCCC[n+]2ccc(C)cc2)cc1`, the growth in the assay on SK-MEL-2 melanoma is 98.4%; in the assay on EKVX NSCLC, 95.4%; in the assay on SN12C renal, 63.5%; in the assay with TK-10 renal, 82.7%; with ACHN renal it was 105%; with CAKI-1 renal it was 96.6%. In addition, the growth was 85% in the assay on A498 renal, 99.1% in the assay with CCRF-CEM leukemia and 83.5% in the assay with MOLT-4 leukemia.
